The text below walks through data of ChEMBL document CHEMBL1961873, “Compounds: GSK PKIS; Assays: Nanosyn kinase panel” (2012).

Assay [1] addresses T1, Muscle, skeletal receptor tyrosine-protein kinase (Homo sapiens) (UniProt O15146).
T1 sequence (whole entry): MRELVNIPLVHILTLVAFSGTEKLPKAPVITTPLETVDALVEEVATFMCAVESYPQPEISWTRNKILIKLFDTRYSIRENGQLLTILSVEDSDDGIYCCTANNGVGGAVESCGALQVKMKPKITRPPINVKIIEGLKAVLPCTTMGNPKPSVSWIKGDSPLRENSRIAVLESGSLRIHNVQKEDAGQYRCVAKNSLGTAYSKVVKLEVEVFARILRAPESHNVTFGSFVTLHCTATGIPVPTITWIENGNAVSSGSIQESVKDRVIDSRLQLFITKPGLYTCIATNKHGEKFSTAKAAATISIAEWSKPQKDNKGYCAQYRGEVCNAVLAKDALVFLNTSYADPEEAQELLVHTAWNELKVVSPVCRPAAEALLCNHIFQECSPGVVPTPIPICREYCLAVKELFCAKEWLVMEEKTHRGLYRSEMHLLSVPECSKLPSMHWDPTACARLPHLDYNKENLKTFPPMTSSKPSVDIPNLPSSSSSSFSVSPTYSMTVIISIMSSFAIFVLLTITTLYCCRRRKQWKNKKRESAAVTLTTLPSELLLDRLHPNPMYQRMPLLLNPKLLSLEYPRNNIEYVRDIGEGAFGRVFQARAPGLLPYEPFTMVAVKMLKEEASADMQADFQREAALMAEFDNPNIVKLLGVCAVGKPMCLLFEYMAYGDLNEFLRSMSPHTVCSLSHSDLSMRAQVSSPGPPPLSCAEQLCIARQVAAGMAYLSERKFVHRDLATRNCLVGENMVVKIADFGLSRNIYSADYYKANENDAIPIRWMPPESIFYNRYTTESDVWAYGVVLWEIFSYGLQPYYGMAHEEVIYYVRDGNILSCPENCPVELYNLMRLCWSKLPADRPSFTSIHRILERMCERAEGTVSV
The note with it: at 1 µM.

Assay [2] concerns the target Platelet-derived growth factor receptor alpha (Homo sapiens) (UniProt P16234). The note with it: at 0.1 µM.
For assay [3] the target is unchanged. The following applies: at 1 µM.
In assay [4] the test system is Platelet-derived growth factor receptor alpha (Homo sapiens), P16234 [D842V]. The following applies: at 0.1 µM.
For assay [5] the test system is unchanged. The note with it: at 1 µM.
The subject of assay [6] is Platelet-derived growth factor receptor alpha (Homo sapiens), P16234 [T674I]. The following applies: at 0.1 µM.
The test system is the same in assay [7]. The following applies: at 1 µM.
Assay [8] has as its system Platelet-derived growth factor receptor alpha (Homo sapiens), P16234 [V561D]. The following applies: at 0.1 µM.
For assay [9] the test system is unchanged. The following applies: at 1 µM.
In assay [10] the target is Platelet-derived growth factor receptor beta (Homo sapiens) (UniProt P09619). The note with it: at 0.1 µM.
The target is the same in assay [11]. The note with it: at 1 µM.
Assay [12] deals with Tyrosine-protein kinase FRK (Homo sapiens) (UniProt P42685). The following applies: at 0.1 µM.
The target is the same in assay [13]. The note with it: at 1 µM.
The target of assay [14] is Protein-tyrosine kinase 2-beta (Homo sapiens) (UniProt Q14289). The following applies: at 0.1 µM.
The target is the same in assay [15]. The following applies: at 1 µM.
The target of assay [16] is Proto-oncogene tyrosine-protein kinase receptor Ret (Homo sapiens) (UniProt P07949). The note with it: at 0.1 µM.
The target is the same in assay [17]. The note with it: at 1 µM.
For assay [18], the system named is Proto-oncogene tyrosine-protein kinase receptor Ret (Homo sapiens), P07949 [V804L]. The note with it: at 0.1 µM.
For assay [19] the test system is unchanged. The following applies: at 1 µM.
The test system of assay [20] is Proto-oncogene tyrosine-protein kinase receptor Ret (Homo sapiens), P07949 [Y791F]. The note with it: at 0.1 µM.

Structures are written as SMILES.

Sequence of Platelet-derived growth factor receptor alpha (Homo sapiens), P16234 [V561D] (P16234 whole entry V561D): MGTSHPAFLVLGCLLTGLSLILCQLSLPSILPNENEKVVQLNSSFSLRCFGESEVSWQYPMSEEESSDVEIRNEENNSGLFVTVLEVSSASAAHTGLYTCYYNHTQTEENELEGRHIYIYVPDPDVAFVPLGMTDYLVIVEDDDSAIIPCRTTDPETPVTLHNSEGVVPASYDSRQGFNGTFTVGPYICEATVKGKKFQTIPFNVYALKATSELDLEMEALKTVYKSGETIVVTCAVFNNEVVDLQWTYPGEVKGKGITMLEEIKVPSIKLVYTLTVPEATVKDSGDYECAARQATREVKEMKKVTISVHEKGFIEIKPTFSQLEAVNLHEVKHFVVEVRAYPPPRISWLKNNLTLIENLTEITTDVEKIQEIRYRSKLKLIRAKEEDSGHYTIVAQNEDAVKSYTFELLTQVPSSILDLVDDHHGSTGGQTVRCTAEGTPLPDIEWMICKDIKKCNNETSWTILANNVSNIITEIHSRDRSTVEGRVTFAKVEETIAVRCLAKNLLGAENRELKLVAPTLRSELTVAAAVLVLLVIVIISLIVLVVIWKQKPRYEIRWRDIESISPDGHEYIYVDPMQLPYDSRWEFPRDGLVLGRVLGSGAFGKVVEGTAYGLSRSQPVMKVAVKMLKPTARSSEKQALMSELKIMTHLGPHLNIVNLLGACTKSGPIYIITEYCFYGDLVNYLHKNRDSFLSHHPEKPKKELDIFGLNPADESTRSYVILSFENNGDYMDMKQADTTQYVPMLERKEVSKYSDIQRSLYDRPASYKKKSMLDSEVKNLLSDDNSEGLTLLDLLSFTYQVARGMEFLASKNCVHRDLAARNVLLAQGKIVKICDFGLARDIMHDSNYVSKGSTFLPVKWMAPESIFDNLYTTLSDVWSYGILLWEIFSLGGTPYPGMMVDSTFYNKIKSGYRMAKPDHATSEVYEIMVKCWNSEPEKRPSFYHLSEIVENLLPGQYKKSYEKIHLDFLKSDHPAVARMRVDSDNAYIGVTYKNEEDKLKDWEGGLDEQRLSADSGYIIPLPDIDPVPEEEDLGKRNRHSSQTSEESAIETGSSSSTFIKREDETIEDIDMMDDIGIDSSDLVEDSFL
Sequence of Proto-oncogene tyrosine-protein kinase receptor Ret (Homo sapiens) (P07949 whole entry): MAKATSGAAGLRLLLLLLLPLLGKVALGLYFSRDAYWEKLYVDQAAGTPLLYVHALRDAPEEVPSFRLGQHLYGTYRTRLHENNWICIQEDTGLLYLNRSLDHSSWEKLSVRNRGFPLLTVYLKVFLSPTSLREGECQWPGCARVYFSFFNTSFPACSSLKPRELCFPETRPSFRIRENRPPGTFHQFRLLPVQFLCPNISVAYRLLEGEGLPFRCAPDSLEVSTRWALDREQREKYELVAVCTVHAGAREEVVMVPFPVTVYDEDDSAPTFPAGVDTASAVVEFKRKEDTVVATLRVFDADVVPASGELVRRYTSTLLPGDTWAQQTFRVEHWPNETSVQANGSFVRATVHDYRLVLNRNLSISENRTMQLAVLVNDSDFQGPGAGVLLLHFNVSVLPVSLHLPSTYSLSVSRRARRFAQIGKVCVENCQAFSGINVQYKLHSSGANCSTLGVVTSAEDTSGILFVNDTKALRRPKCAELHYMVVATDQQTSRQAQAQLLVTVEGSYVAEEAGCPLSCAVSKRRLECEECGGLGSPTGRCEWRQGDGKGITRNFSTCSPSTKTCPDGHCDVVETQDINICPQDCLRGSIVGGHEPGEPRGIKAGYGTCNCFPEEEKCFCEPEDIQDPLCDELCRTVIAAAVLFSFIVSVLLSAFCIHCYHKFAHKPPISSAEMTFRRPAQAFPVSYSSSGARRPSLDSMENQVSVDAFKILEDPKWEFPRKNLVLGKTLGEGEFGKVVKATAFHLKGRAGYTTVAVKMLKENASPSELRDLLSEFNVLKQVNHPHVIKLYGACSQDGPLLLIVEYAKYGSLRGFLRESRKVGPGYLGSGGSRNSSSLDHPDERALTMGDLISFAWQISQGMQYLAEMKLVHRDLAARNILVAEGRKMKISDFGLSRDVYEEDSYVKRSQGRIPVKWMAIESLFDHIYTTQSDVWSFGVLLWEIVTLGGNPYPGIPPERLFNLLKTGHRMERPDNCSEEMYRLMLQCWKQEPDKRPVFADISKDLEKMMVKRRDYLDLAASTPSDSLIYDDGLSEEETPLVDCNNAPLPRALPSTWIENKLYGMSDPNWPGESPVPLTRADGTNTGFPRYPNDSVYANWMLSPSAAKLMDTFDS
Sequence of Platelet-derived growth factor receptor alpha (Homo sapiens), P16234 [D842V] (P16234 whole entry D842V): as the sequence (P16234 whole entry V561D) above, with D561V, D842V counted along it
Sequence of Protein-tyrosine kinase 2-beta (Homo sapiens) (Q14289 whole entry, looked up): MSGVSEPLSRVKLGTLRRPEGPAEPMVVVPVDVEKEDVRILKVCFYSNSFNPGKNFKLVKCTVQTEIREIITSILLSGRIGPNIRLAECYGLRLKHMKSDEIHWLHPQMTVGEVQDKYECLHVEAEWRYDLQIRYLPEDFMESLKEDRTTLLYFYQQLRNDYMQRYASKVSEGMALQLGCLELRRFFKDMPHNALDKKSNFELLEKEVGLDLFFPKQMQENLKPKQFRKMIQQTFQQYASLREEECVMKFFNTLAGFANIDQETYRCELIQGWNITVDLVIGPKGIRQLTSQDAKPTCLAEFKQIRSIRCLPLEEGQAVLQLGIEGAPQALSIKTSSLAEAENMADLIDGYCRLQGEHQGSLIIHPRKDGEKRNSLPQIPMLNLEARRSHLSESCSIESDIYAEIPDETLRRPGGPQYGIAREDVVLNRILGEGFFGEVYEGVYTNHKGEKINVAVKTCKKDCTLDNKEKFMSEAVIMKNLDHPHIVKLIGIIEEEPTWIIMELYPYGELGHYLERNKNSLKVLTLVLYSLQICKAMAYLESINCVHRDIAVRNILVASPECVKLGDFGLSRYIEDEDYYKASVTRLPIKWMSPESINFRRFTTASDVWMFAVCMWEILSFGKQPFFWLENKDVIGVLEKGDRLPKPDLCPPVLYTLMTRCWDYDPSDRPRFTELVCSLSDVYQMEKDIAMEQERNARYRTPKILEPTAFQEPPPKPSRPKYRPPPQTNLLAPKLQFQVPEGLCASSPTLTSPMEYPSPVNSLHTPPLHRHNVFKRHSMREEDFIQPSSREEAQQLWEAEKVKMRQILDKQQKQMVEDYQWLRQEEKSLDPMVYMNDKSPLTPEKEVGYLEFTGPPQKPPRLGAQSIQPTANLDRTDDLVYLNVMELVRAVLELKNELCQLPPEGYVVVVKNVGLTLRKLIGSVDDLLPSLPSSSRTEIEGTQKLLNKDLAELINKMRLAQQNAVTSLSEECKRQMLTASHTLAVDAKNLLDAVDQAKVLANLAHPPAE
Sequence of Tyrosine-protein kinase FRK (Homo sapiens) (P42685 whole entry): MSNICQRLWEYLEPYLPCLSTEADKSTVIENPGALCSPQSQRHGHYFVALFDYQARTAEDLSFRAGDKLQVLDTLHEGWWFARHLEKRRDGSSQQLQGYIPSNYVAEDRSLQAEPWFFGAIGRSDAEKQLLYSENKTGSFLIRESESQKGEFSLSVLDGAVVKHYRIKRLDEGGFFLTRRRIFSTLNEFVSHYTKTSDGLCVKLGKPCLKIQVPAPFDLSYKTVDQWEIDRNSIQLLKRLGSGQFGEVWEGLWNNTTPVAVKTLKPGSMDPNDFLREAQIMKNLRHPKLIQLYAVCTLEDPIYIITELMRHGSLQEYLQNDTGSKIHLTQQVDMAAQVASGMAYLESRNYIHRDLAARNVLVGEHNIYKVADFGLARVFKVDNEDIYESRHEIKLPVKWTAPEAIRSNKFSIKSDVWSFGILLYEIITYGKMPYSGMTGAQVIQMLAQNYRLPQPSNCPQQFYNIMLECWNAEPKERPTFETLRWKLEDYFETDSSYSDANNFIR

Usually inhibition stands for the relative decrease from the control value, in per cent. As for `COC(=O)Nc1nc2cc(Oc3cccc(NC(=O)Nc4cc(C(F)(F)F)ccc4F)c3)ccc2[nH]1`, the inhibition in assay [1] was found to be 32.3%; in [2], 48.6%; in assay [3], 80.2%; in assay [4], 2.6%; in assay [5], 8.72%; in [6] it was 4.75%. In addition, the inhibition was 37.5% in assay [7]; 40.7% in assay [8]; 87.4% in [9]; 11.4% in assay [10]; 45.3% in assay [11]; -0.02% in assay [12]. Moreover, the inhibition in [13] was 1.37%; in assay [14], 0.22%; in assay [15], -4.43%; in [16] it was 17%; in assay [17], 61.1%; in assay [18] it was 4.35%. Besides, the inhibition in assay [19] is 8.1%; in assay [20], 9.63%.

Regarding `O=C1Nc2ccc(C(=O)c3ccco3)cc2C1=Cc1cc(Cl)c(O)c(Cl)c1`, the inhibition in [1] is 8.26%; in [2], 8.06%; in assay [3] it was 26%; in [4] it was 4.54%; in [5] it was 19.8%; in [6] it was 6.25%. Also, the inhibition in assay [7] amounted to 11.5%; in assay [8] it was 7.12%; in [9] it was 26.8%; in [10], 7.32%; in assay [11], 18.5%; in assay [12], 1.7%. Further, the inhibition turned out to be 7.16% in assay [13]; 15% in assay [14]; 34.6% in [15]; 19.6% in assay [16]; 58.1% in assay [17]; 38.4% in [18]. The inhibition amounted to 74.7% in assay [19] and 16% in assay [20].

For the compound `NC(=O)c1ccc(-c2nc(-c3ccccn3)c(-c3ccc4c(c3)OCO4)[nH]2)cc1`, the inhibition was 3.59% in [1]; 6.2% in [2]; 9.06% in assay [3]; 1.44% in assay [4]; 2.57% in [5]; 8.08% in assay [6]. Moreover, the inhibition stood at 5.68% in assay [7]; 2.28% in assay [8]; 4.53% in [9]; 2.41% in [10]; 7.47% in assay [11]; 0.98% in assay [12]. Moreover, the inhibition in assay [13] was -0.16%; in assay [14] it was 1.97%; in assay [15], 6.61%; in assay [16] it was 6.29%; in [17] it was 8.97%; in [18], 4.67%. Besides, the results for the inhibition in [19] and in assay [20] were 5.88% and 6.95%, respectively.

Regarding `CCc1cccc(NC(=O)Nc2ccc(Oc3ccc4nc(NC(=O)OC)[nH]c4c3)cc2)c1`, the inhibition is 31.1% in assay [1]; 88.5% in assay [2]; 96.8% in assay [3]; 11.7% in assay [4]; 20.5% in [5]; 75.7% in assay [6]. Moreover, the inhibition in [7] is 100%; in assay [8], 86.6%; in [9], 94.5%; in assay [10], 40.4%; in [11] it was 56.3%; in [12] it was -0.04%. For the same compound, the inhibition in [13] amounted to 2.98%; in [14] it was 0.73%; in assay [15] it was 8.1%; in [16], 72.8%; in assay [17] it was 79.9%; in [18], 35.6%. The inhibition is 63.1% in assay [19] and 53.5% in [20].

Regarding `CC(=O)Nc1cccc(C#Cc2cncnc2Nc2ccc(OCc3cccc(F)c3)c(Cl)c2)n1`, the inhibition was 2.93% in [1]; 2.49% in assay [2]; 8.73% in [3]; 1.14% in assay [4]; 2.21% in assay [5]; -0.15% in assay [6]. The inhibition was -0.14% in assay [7]; 3.24% in [8]; 1.4% in assay [9]; 6.88% in assay [10]; 9.6% in assay [11]; 0.61% in assay [12]. The inhibition was 1.2% in assay [13]; -2.77% in assay [14]; 8.14% in assay [15]; -1.11% in assay [16]; 2.59% in assay [17]; 0.14% in [18]. The figures for the inhibition in assay [19] and in assay [20] were 10.2% and 0.37%, respectively.

As to `COc1ccc2cc(-c3c(-c4ccncc4)nc(-c4ccc([S+](C)[O-])cc4)n3C)ccc2c1` (stereo not given), the inhibition in assay [1] turned out to be 3.4%; in [2], 2.55%; in [3], 10%; in assay [4] it was 2.12%; in [5] it was 4.78%; in [6], 3.93%. Besides, the inhibition in assay [7] is 2.95%; in assay [8], -1.44%; in [9], 3.24%; in assay [10], 2.46%; in assay [11] it was 4.23%; in [12], 2.23%. In addition, the inhibition was determined as 1.18% in assay [13]; 3.6% in [14]; 4.13% in assay [15]; 4.55% in [16]; 8.7% in assay [17]; 3.54% in assay [18]. For the same compound, the inhibition is -0.15% in [19] and 5.77% in assay [20].
